# Values joined by “and” are separate entries in the source; they are usually repeats but may differ in a detail not shown here. Equal values may be shown once. Read-outs that look alike come from different tables or passages of the source.
# Tests used:
# TLK2 = details: concentration: 1 μM, replicates: in singlicate, n = 1
# TNIK = details: concentration: 1 μM, replicates: in singlicate, n = 1
# TNK1 = details: concentration: 1 μM, replicates: in singlicate; n = 1
# TNK2 = details: concentration: 1 μM, replicates: in singlicate, n = 1
# TNNI3K = details: concentration: 1 μM, replicates: in singlicate, n = 1
# TRKA = test system: T1, TRKA; details: concentration: 1 μM, replicates: in singlicate, n = 1
# T1 construct: gene NTRK1
# TRKB = details: concentration: 1 μM, replicates: in singlicate, n = 1
# TRKC = test system: T2, TRKC; details: concentration: 1 μM, replicates: in singlicate, n = 1
# T2 construct: gene NTRK3
# TRPM6 = details: concentration: 1 μM, replicates: in singlicate; n = 1
# TSSK1B = details: concentration: 1 μM, replicates: in singlicate, n = 1
# TSSK3 = details: concentration: 1 μM, replicates: in singlicate, n = 1
# TTK = details: concentration: 1 μM, replicates: in singlicate, n = 1
# TXK = details: concentration: 1 μM, replicates: in singlicate, n = 1
# [1] = test system: TYK2(JH1domain-catalytic); details: concentration: 1 μM, replicates: in singlicate, n = 1
# [2] = test system: TYK2(JH2domain-pseudokinase); details: concentration: 1 μM, replicates: in singlicate, n = 1
# TYRO3 = details: concentration: 1 μM, replicates: in singlicate; n = 1
# ULK1 = details: concentration: 1 μM, replicates: in singlicate, n = 1
# ULK2 = details: concentration: 1 μM, replicates: in singlicate, n = 1
# ULK3 = details: concentration: 1 μM, replicates: in singlicate, n = 1
# VEGFR2 = test system: T3, VEGFR2; details: concentration: 1 μM, replicates: in singlicate, n = 1
# T3 construct: gene KDR
# 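Note: KINOMEscan kinase panel screen.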
structure (smiles),measurement,setting,value
Cn1cc(-c2ccc3c(c2)CCN3C(=O)Cc2ccccc2Cl)c2c(N)ncnc21 [GSK2608885],%Inh,TLK2,0%
same,%Inh,TNIK,69%
same,%Inh,TNK1,100%
same,%Inh,TNK2,74%
same,%Inh,TNNI3K,64%
same,%Inh,TRKA,42%
same,%Inh,TRKB,0%
same,%Inh,TRKC,0%
same,%Inh,TRPM6,33%
same,%Inh,TSSK1B,17%
same,%Inh,TSSK3,7%
same,%Inh,TTK,17%
same,%Inh,TXK,85%
same,%Inh,[1],33%
same,%Inh,[2],0%
same,%Inh,TYRO3,100%
same,%Inh,ULK1,6%
same,%Inh,ULK2,0%
same,%Inh,ULK3,6%
same,%Inh,VEGFR2,82%
O=C(NCCNc1ccnc(Nc2ccc(F)cc2)n1)c1cc2ccccc2s1 [GSK1379874],%Inh,TLK2,0%
same,%Inh,TNIK,0%
same,%Inh,TNK1,0%
same,%Inh,TNK2,7%
same,%Inh,TNNI3K,0%
same,%Inh,TRKA,0%
same,%Inh,TRKB,4%
same,%Inh,TRKC,38%
same,%Inh,TRPM6,11%
same,%Inh,TSSK1B,0%
same,%Inh,TSSK3,22%
same,%Inh,TTK,0%
same,%Inh,TXK,100%
same,%Inh,[1],0%
same,%Inh,[2],21%
same,%Inh,TYRO3,0%
same,%Inh,ULK1,3%
same,%Inh,ULK2,0%
same,%Inh,ULK3,1%
same,%Inh,VEGFR2,0%
NS(=O)(=O)c1cccc(-c2ccc3nccc(-c4cccc(S(N)(=O)=O)c4)c3c2)c1 [GW867253],%Inh,TLK2,15%
same,%Inh,TNIK,16%
same,%Inh,TNK1,0%
same,%Inh,TNK2,0%
same,%Inh,TNNI3K,0%
same,%Inh,TRKA,0%
same,%Inh,TRKB,0%
same,%Inh,TRKC,0%
same,%Inh,TRPM6,0%
same,%Inh,TSSK1B,0%
same,%Inh,TSSK3,0%
same,%Inh,TTK,0%
same,%Inh,TXK,5%
same,%Inh,[1],0%
same,%Inh,[2],39%
same,%Inh,TYRO3,0%
same,%Inh,ULK1,12%
same,%Inh,ULK2,81%
same,%Inh,ULK3,18%
same,%Inh,VEGFR2,4%
Cc1cccc(-c2nc(-c3ccc(S(C)(=O)=O)cc3)sc2-c2ccncc2)c1,%Inh,TLK2,13%
same,%Inh,TNIK,36%
same,%Inh,TNK1,0%
same,%Inh,TNK2,0%
same,%Inh,TNNI3K,0%
same,%Inh,TRKA,6%
same,%Inh,TRKB,0%
same,%Inh,TRKC,0%
same,%Inh,TRPM6,9%
same,%Inh,TSSK1B,0%
same,%Inh,TSSK3,0%
same,%Inh,TTK,20%
same,%Inh,TXK,0%
same,%Inh,[1],2%
same,%Inh,[2],3%
same,%Inh,TYRO3,0%
same,%Inh,ULK1,0%
same,%Inh,ULK2,0%
same,%Inh,ULK3,0%
same,%Inh,VEGFR2,0%
NCCNS(=O)(=O)c1ccc(-c2ccnc3[nH]ccc23)cc1 [GSK977617],%Inh,TLK2; 1 µM,37% and 34%
same,%Inh,TNIK; 1 µM,61% and 55%
same,%Inh,TNK1,0%
same,%Inh,TNK2; 1 µM,4% and 6%
same,%Inh,TNNI3K; 1 µM,13% and 5%
same,%Inh,TRKA; 1 µM,100% and 97.9%
same,%Inh,TRKB; 1 µM,89% and 82%
same,%Inh,TRKC; 1 µM,80% and 63%
same,%Inh,TRPM6,0%
same,%Inh,TSSK1B; 1 µM,56% and 46%
same,%Inh,TSSK3; 1 µM,34% and 22%
same,%Inh,TTK; 1 µM,36% and 30%
same,%Inh,TXK; 1 µM,10% and 0%
same,%Inh,[1]; 1 µM,84% and 79%
same,%Inh,[2]; 1 µM,38% and 30%
same,%Inh,TYRO3,0%
same,%Inh,ULK1; 1 µM,93.8% and 83%
same,%Inh,ULK2; 1 µM,39% and 33%
same,%Inh,ULK3; 1 µM,64% and 35%
same,%Inh,VEGFR2; 1 µM,7% and 24%
